Screens from PubChem.
Shown are actives, neighbours in structure and some others; about 12% of the full set was active somewhere.
AMA1 RON2 block: disrupts binding of P. falciparum AMA1 to RON2. Potency, µM (series often up to 58.2 µM), for the others: top-dose activity change, negative = inhibition, hits mostly inhibitors. 360,000 compounds, 0.2% hits. AlphaScreen AMA1-biotinylated RON2 peptide binding. AID 720542;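 also: 0% = vehicle wells and -100% = peptide control; nearly all actives have a fitted effect of over 45% in size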
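AMA1 (3D7) with his tag at 25 nM final met compounds first, then biotinylated RON2 peptide at 25 nM; detection used donor plus acceptor beads, 10 µg/mL apiece, read by AlphaScreen after 30 min at room temperature.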
Pf growth 48h: inhibits P. falciparum growth in the first generation, 48 h. P. falciparum luciferase growth in erythrocytes, 48 h. Potency, µM (highest dose often 28.7 µM), for inactives: at the highest dose activity change, negative = inhibition, actives largely listed as inhibitors. 310,000 compounds, 5.9% hits; also: % is scaled to controls: 0 for no effect and ±100 for the full control effect
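Luciferase-expressing P. falciparum in infected erythrocytes (2% hematocrit, 0.1% parasitemia final) in RPMI 1640/0.5% Albumax were exposed to compound for 48 hours at 37 C, 5% CO2; growth read as luminescence.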
HCV inh: inhibitors of hepatitis C virus infection; Huh7.5.1 HCVcc-Cre infection, luciferase reporter, 44 h; Potency, µM (titrated, usually from 41.8 µM), without a hit: at the highest dose activity change, negative = inhibition, most hits filed as inhibitors; 340,000 compounds, 3.4% hits; AID 651820; also: % is scaled to controls: 0 for no effect and ±100 for the full control effect
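Infectious HCVcc-Cre (~0.5 moi) was added to cells just after compound, with cells seeded 4 h earlier at 1,000 per well. Luciferase activity after 44 h culture reported infection; substrate was incubated 15 min at room temperature before reading.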
SARS PLpro yeast: blocks SARS-CoV papain-like protease in a yeast assay; S. cerevisiae expressing SARS-CoV PLpro, growth rescue; Potency, µM (highest dose often 32.9 µM), for inactives: at the highest dose activity, positive = growth rescue, most hits filed as activators; 330,000 compounds, 0.19% hits; AID 485353; calls by dose curve; also: 0% is about no effect; nearly all actives have a fitted effect of over 55% in size
NS1 function inh: influenza NS1 inhibition; AID 2326; Potency, µM (titrated, usually from 46.1 µM), for inactives: at the highest dose activity, positive = more growth; 270,000 compounds, 0.4% hits; calls by dose curve; also: actives are rising curves; nearly all actives have a fitted effect of over 50% in size
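Read-out: OD600 growth recovery of NS1-expressing budding yeast. Cells grown overnight at 30C in -URA glucose medium, washed, resuspended and diluted 1:100 in 2% galactose assay medium, pH 6.0. Same strain lacking NS1 served as positive control.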
Pf growth 96h: P. falciparum growth inhibition at 96 hour, primary screen for plastid delayed-death inhibitors; P. falciparum luciferase reporter growth, 96 h; Potency, µM (titrated, usually from 28.7 µM), inactives show top-dose activity change, negative = inhibition, actives largely listed as inhibitors; AID 504834; 320,000 compounds, 6.9% hits; also: % is scaled to controls: 0 for no effect and ±100 for the full control effect
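Infected RBCs, 2% Hct / 0.05% parasitemia final; luciferase-reporter P. falciparum; cpd 96 h, 37 C, 5% CO2; luciferase detection reagent; luminescence.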
Starred values were filed as active, the others as inactive; ? = inconclusive; · = not tested or not shown; ! = not confirmed by another sample; [ ] = remark or other dose. Unless noted, calls follow the shape of the dose curve; as a rule, active = well fitted curve in the direction sought with a large enough effect; inconclusive = small, poorly fitted or top-dose-only effect, or another doubt; inactive = no such curve, though single readings can be large; an effect the other way counts as inactive or inconclusive. Potency is read from the fitted curve at half-maximal effect.

SMILES	AMA1 RON2 block	Pf growth 48h	HCV inh	SARS PLpro yeast	NS1 function inh	Pf growth 96h
CCOc1ccc(OCC)c(-c2c(=O)n(OCc3ccccc3Br)c3ccccc3[n+]2[O-])c1	-6%	?	-1%	1%	12%	9.3µM*
Cc1cccc(Nc2nc(-c3ccc(F)cc3)cs2)n1	-8%	153%	?	2%	-12%	12µM*
Cc1cccc(N2CCN(C(=O)c3ccc4nc(-c5ccco5)c(-c5ccco5)nc4c3)CC2C)c1 (stereo not drawn)	?	?	10µM*	-9%	15%	?
COc1cc(C(=O)Nc2ccc(NC(=O)c3ccccc3)nc2)cc(OC)c1OC	-4%	5.2µM*	?	-4%	9%	29%
COc1ccc(COCC(O)CN2CCC(C(N)=O)CC2)cc1OC (stereo not drawn)	-14%	5%	10%	2%	·	8%
COc1ccc(CCNC(=O)CCC(=O)NC2CCCC(C)C2C)cc1OC (stereo not drawn)	-8%	28%	16%	10%	13%	?
COC(=O)c1ccccc1NC(=O)CN1C(=O)C2CCCN2c2ncc(Cl)cc21 (stereo not drawn)	·	2.9µM*	-14%	5%	?	-15%
CC(C)[C@H](NS(=O)(=O)c1ccccc1)C(=O)OCC(=O)N1N=C(c2ccc(Cl)cc2)CC1c1ccco1 (stereo partly drawn)	-5%	?	?	-7%	?	?
O=C(NN1C(=O)c2ccccc2C1=O)c1ccc2c(c1)C(=O)N(CC1CCCO1)C2=O (stereo not drawn)	-6%	45%	13%	-5%	-1%	62%
COc1ccccc1NS(=O)(=O)c1cccc(NC(=O)c2sc3ccccc3c2Cl)c1	-1%	12µM*	?	1%	3%	-20%
Cc1ccc(S(=O)(=O)Nc2ccc(S(=O)(=O)Nc3cc(C)nc(C)n3)cc2)cc1	-4%	-4%	13%	-1%	-6%	33%
CC1CCN(c2ncnc3c2cnn3-c2ccccc2)CC1	23%	·	-4%	-4%	-54%	141%
COc1ccccc1NC(=S)N=Nc1c(O)[nH]c2ccc(Br)cc12	60%	0.93µM*	?	-3%	-1%	1µM*
Cc1ccc(-c2csc(N3CCC[C@@H]3C(=O)NCCn3c(C(F)(F)F)nc4ccccc43)n2)cc1	15%	?	?	-14%	-18%	2.3µM*
O=C(CN1CCN(c2ccccc2)CC1)N1N=CCC1c1ccccc1 (stereo not drawn)	2%	29%	?	7%	-8%	?
COc1ccc(C(=O)COC(=O)c2cc(S(=O)(=O)N3CCCCC3)ccc2N2CCOCC2)c(OC)c1	-5%	9.3µM*	?	-15%	·	9.3µM*
COc1ccc(-n2c(N)c(C(=O)NCc3ccco3)c3nc4ccccc4nc32)cc1OC	71%	13µM*	?	25%	18%	?
Cc1cc(=O)c2cc3nc(-c4cccnc4)oc3c(Br)c2o1	·	?	·	-3%	-3%	10%
CC(=O)c1ccc(N2Cc3ccccc3/C2=N\C(=O)Nc2ccc(Cl)cc2)cc1	23%	69%	15%	-20%	?	210%
CC(C)CN(CC(C)C)S(=O)(=O)N1CCC(C(=O)NCc2ccco2)CC1	-3%	?	-17%	-1%	·	-9%
CC(C)c1ccc(NC2CCCN(C(=O)c3n[nH]c4c3CCC4)C2)cc1 (stereo not drawn)	25%	-17%	?	4%	1%	?
COc1ccc(S(=O)(=O)N2CCC(C(=O)Nc3ccc(S(=O)(=O)N4CCCC4)cc3)CC2)cc1OC	3%	?	-22%[8.37 µM]	-3%	·	4.7µM*
O=c1c2sccc2nc(SCc2ccc([N+](=O)[O-])cc2)n1Cc1ccccn1	-14%	5%	-22%	10%	12%	-16%
CC(C)NC(=O)COc1coc(CN2CCN(c3ccccc3)CC2)cc1=O	-1%	9%	-9%	-8%	-1%	?
CC(C)(C)NC(=O)C1Cc2ccccc2CN1 (stereo not drawn)	0%	?	20%	0%	·	25%
SMILES	AMA1 RON2 block	Pf growth 48h	HCV inh	SARS PLpro yeast	NS1 function inh	Pf growth 96h
Cn1c(=O)c(C(=O)CN2CCCCCC2)c(N)n(Cc2ccccc2)c1=O	-16%	?	4%	0%	·	?
CC1(C)Cc2cccc(OCC(=O)N3CCN(S(=O)(=O)c4ccc(F)cc4)CC3)c2O1	-12%	?	-19%	3%	-6%	9.3µM*
CN1C(=O)N(C)C(=O)C2(Cc3cc(NC(=O)c4ccccc4Cl)ccc3N3CCCC32)C1=O (stereo not drawn)	8%	?	-21%	-5%	19%	5.2µM*
O=C1C2C3C=CC(C3)C2C(=O)N1Nc1c(Cl)cc(Cl)cc1Cl (stereo not drawn)	8%	-10%	6%	0%	1%	39%
CCn1c(SCC(=O)N2CCOCC2)nnc1-c1cccs1	-5%	-3%	12%	11%	1%	12µM*
O=C(CNC(=O)c1ccc2ccccc2c1)NCc1ccccc1F	-6%	-8%	8%	-2%	-9%	?
COc1ccc(NS(=O)(=O)c2ccc(N3CCCC3)c(NC(=S)Nc3cccc(S(=O)(=O)N(C)C)c3)c2)cc1	·	?	-24%	-4%	?	?
CN(Cc1cccc2ccccc12)Cc1cccc2ccccc12	·	·	·	·	-7%	·
NS(=O)(=O)c1ccc(CCNC(=O)Cc2cccs2)cc1	0%	5%	7%	8%	28%	?
C[C@@H]1CCN(C(=O)[C@H](CCCNC(=N)N)NS(=O)(=O)c2cccc3c2NC[C@H](C)C3)[C@@H](C(=O)O)C1	·	-16%	·	·	·	1%
Cc1cc(=O)[nH]c(SCC(=O)c2ccc(O)c(O)c2)n1	25%	?	12%	-14%	-21%	?
CC(C)C(C(=O)OCC(=O)c1ccccc1)N1C(=O)C2C3C=CC(C3)C2C1=O (stereo not drawn)	-2%	9%	-5%	0%	-8%	12%
COc1cc(C(=O)Nc2ccc(C(=O)c3cccs3)cc2)cc(OC)c1OC	-16%	?	?	-5%	-8%	9.3µM*
CCCCCCOc1ccc(C(=N)N(CCCC)CCCC)c2ccccc12	·	12µM*	·	·	·	8.5µM*
Cc1ccc(O)c(-c2cc(-c3ccc(F)cc3)no2)c1	-2%	10µM*	5%	-3%	-27%	?
C/C(=N\NC(=O)c1ccc(Cl)c(Cl)c1)c1ccccn1	60%	0.59µM*	0.56µM*	2%	-13%	?
C(#CCN1CCOCC1)COCc1ccccc1	-4%	38%	5%	-2%	0%	10µM*
Nc1c(C(=O)NCc2ccco2)c2nc3ccccc3nc2n1CCN1CCCCC1	49%	?	?	-1%	16%	9.3µM*
